Test [1] has as its target T1, Ephrin type-B receptor 2 (Homo sapiens) (UniProt P29323).
T1 sequence (whole entry): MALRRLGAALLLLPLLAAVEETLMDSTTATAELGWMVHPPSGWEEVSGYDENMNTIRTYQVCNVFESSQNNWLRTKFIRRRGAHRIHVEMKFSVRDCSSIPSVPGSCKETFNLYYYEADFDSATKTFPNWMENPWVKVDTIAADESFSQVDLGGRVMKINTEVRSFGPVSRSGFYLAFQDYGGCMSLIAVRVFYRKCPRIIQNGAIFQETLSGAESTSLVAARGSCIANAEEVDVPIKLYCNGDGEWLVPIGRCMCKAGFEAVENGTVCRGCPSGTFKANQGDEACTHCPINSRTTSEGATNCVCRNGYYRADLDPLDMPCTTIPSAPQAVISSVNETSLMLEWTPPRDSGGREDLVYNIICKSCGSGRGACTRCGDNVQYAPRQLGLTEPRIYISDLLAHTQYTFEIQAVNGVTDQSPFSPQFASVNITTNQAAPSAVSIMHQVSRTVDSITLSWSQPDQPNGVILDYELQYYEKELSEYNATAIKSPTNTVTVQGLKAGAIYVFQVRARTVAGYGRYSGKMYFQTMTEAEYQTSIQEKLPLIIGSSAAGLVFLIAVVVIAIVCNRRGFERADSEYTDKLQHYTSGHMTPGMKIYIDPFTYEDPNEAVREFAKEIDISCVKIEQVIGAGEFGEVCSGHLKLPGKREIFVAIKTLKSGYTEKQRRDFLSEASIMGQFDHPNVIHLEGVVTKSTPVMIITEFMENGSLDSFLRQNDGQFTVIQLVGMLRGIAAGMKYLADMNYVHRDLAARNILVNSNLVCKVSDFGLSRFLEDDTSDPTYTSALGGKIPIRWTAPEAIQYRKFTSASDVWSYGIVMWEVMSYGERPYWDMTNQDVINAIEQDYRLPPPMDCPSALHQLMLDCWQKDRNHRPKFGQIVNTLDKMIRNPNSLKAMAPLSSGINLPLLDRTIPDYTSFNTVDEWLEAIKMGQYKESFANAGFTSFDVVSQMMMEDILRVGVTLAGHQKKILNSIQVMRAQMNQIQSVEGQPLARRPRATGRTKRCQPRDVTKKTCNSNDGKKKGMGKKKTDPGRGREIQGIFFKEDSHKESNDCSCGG
As to conditions: at 1 µM.

Test [2] deals with T2, Ephrin type-B receptor 3 (Homo sapiens) (UniProt P54753).
T2 sequence (whole entry): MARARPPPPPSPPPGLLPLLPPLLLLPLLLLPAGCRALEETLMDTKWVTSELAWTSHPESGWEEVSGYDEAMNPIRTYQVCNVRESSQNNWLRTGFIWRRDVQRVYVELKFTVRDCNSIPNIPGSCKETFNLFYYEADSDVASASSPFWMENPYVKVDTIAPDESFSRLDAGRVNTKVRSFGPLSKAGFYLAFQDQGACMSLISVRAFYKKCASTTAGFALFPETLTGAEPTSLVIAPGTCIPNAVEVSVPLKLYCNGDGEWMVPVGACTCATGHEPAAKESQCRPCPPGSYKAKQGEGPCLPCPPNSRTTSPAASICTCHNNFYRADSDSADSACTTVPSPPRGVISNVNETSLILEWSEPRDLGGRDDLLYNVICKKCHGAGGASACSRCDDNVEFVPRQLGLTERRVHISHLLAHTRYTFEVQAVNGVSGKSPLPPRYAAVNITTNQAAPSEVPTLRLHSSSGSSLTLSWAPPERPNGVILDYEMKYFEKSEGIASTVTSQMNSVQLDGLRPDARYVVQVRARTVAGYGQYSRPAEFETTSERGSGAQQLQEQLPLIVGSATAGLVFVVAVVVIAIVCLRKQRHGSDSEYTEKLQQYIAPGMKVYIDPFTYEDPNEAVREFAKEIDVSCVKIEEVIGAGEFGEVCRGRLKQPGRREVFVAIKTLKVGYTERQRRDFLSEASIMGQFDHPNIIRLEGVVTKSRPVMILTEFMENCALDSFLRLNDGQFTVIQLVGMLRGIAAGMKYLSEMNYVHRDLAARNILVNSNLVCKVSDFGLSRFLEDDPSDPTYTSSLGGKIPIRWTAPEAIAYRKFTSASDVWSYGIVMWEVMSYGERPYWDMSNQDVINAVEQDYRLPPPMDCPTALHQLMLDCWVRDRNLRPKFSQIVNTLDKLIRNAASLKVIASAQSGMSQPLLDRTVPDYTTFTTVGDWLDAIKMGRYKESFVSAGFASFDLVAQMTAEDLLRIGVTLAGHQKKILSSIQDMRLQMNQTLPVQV
The note with it: at 0.1 µM.

For test [3], the target named is T2, Ephrin type-B receptor 3 (Homo sapiens). As to conditions: at 1 µM.
For test [4], the target named is T3, Ephrin type-B receptor 4 (Homo sapiens) (UniProt P54760).
T3 sequence (whole entry): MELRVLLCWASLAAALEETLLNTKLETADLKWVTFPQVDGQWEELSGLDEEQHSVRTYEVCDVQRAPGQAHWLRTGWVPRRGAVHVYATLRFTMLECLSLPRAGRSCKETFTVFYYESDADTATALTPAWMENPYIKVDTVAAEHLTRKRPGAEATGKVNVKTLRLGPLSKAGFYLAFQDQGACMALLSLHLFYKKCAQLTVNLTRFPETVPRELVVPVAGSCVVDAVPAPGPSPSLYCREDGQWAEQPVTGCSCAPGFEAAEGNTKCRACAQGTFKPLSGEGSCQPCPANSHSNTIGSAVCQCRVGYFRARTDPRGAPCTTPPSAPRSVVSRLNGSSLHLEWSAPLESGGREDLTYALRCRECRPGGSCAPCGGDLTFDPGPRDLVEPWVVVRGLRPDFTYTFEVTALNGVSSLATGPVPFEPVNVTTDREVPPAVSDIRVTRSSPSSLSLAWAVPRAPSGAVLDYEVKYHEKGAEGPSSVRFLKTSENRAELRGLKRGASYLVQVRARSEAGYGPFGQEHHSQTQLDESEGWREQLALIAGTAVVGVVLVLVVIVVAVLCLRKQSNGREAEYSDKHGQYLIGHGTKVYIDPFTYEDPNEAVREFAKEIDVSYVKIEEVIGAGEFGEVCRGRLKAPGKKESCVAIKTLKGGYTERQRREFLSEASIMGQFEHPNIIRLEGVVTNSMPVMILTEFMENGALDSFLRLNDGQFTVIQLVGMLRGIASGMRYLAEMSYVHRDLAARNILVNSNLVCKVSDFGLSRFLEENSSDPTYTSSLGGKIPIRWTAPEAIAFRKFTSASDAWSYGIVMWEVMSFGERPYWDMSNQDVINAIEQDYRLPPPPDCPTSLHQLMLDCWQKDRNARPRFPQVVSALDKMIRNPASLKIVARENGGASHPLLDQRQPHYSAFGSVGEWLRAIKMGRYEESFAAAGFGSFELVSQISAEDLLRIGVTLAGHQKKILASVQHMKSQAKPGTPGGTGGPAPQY
The note with it: at 0.1 µM.

Test [5] deals with T3, Ephrin type-B receptor 4 (Homo sapiens). As to conditions: at 1 µM.
The target of test [6] is Receptor tyrosine-protein kinase erbB-2 (Homo sapiens) (UniProt P04626). As to conditions: at 0.1 µM.
Test [7] has the same target. As to conditions: at 1 µM.
In test [8] the target is Receptor tyrosine-protein kinase erbB-4 (Homo sapiens) (UniProt Q15303). The note with it: at 0.1 µM.
Test [9] has the same target. As to conditions: at 1 µM.
For test [10], the target named is Tyrosine-protein kinase Fer (Homo sapiens) (UniProt P16591). The note with it: at 0.1 µM.
The target is the same in test [11]. As to conditions: at 1 µM.
For test [12], the target named is Tyrosine-protein kinase Fes/Fps (Homo sapiens) (UniProt P07332). The note with it: at 0.1 µM.
For test [13] the target is unchanged. The note with it: at 1 µM.
Test [14] addresses Fibroblast growth factor receptor 1 (Homo sapiens) (UniProt P11362). The note with it: at 0.1 µM.
The target is the same in test [15]. As to conditions: at 1 µM.
The target of test [16] is Fibroblast growth factor receptor 2 (Homo sapiens) (UniProt P21802). As to conditions: at 0.1 µM.
For test [17] the target is unchanged. As to conditions: at 1 µM.
In test [18] the target is Fibroblast growth factor receptor 3 (Homo sapiens) (UniProt P22607). As to conditions: at 0.1 µM.
Test [19] has the same target. The note with it: at 1 µM.
In test [20] the target is Fibroblast growth factor receptor 4 (Homo sapiens) (UniProt P22455). The note with it: at 0.1 µM.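 Note: values are mean percent inhibition of FGFR4.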
Fibroblast growth factor receptor 4 (Homo sapiens), sequence (P22455 22-802 limits assumed): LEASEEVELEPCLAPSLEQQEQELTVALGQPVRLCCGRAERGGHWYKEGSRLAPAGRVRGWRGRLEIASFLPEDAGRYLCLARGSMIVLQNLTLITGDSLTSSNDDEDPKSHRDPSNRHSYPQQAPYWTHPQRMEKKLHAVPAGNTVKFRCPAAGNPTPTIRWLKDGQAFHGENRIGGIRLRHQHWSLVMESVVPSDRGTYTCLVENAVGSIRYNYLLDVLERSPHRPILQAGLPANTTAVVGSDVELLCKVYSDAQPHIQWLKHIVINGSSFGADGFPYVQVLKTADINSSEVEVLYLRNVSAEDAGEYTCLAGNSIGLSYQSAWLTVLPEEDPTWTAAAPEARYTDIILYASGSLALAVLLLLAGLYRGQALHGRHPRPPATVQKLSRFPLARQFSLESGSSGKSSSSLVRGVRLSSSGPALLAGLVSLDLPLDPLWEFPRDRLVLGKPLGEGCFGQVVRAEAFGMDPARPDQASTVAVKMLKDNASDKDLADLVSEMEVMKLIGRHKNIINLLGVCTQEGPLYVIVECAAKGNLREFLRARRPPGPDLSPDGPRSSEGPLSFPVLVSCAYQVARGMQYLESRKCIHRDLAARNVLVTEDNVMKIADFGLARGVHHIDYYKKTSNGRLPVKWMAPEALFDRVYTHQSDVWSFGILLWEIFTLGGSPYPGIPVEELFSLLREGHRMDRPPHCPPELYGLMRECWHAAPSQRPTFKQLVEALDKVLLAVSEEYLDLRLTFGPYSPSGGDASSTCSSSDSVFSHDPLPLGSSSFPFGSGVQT

Tyrosine-protein kinase Fes/Fps (Homo sapiens), sequence (P07332 whole entry): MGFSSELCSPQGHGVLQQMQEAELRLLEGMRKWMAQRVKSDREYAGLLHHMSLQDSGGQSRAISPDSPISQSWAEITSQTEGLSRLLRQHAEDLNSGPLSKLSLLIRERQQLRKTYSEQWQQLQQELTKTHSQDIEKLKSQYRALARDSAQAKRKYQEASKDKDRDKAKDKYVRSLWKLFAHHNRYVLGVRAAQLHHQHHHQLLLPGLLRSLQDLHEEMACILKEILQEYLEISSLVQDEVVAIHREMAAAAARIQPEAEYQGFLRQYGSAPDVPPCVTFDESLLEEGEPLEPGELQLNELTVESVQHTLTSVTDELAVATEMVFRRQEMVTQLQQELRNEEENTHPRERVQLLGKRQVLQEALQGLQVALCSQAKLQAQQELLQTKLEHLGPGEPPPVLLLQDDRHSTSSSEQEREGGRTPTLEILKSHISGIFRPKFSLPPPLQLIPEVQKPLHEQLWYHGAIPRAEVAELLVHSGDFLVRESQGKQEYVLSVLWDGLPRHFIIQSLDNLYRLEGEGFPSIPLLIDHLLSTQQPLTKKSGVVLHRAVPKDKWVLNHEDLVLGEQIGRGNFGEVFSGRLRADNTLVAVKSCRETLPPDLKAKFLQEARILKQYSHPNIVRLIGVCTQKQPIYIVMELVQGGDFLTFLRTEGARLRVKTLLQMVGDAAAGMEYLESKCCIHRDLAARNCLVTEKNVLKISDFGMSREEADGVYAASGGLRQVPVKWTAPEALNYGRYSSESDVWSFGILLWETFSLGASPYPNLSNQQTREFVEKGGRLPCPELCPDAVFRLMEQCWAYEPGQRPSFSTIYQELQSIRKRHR
Receptor tyrosine-protein kinase erbB-4 (Homo sapiens), sequence (Q15303 whole entry): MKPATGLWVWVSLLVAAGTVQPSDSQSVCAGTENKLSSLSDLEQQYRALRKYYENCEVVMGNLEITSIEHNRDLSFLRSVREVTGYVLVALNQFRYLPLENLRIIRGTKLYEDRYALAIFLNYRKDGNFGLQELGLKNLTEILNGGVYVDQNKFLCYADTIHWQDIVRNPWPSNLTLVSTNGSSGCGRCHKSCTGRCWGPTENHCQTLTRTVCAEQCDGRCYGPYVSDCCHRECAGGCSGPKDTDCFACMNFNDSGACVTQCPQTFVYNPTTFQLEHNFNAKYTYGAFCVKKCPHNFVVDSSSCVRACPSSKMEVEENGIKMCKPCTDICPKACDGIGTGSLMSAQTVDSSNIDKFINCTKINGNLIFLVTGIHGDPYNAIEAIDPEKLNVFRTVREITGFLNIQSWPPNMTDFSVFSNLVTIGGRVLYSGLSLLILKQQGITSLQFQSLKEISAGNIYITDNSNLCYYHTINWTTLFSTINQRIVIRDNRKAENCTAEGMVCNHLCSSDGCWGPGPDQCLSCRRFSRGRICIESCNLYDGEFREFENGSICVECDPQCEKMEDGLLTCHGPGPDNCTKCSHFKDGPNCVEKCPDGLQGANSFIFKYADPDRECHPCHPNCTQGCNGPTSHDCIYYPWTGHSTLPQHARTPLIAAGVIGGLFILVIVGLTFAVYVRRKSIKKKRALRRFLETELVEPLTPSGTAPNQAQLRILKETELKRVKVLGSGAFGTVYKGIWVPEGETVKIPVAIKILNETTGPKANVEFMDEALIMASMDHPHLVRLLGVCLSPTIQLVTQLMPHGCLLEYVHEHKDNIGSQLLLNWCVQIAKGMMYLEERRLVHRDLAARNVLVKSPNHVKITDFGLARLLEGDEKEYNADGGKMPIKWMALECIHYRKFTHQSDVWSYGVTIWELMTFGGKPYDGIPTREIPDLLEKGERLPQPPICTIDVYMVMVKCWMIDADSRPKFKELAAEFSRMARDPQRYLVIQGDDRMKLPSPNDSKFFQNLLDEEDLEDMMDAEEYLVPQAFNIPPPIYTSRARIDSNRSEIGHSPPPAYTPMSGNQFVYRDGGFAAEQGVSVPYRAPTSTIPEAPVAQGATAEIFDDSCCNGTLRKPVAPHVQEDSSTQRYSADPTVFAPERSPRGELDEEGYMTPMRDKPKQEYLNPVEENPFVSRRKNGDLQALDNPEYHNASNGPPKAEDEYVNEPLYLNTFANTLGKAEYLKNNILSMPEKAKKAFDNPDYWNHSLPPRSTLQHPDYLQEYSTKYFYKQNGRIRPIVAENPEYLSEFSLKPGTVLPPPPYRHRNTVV
Receptor tyrosine-protein kinase erbB-2 (Homo sapiens), sequence (P04626 whole entry): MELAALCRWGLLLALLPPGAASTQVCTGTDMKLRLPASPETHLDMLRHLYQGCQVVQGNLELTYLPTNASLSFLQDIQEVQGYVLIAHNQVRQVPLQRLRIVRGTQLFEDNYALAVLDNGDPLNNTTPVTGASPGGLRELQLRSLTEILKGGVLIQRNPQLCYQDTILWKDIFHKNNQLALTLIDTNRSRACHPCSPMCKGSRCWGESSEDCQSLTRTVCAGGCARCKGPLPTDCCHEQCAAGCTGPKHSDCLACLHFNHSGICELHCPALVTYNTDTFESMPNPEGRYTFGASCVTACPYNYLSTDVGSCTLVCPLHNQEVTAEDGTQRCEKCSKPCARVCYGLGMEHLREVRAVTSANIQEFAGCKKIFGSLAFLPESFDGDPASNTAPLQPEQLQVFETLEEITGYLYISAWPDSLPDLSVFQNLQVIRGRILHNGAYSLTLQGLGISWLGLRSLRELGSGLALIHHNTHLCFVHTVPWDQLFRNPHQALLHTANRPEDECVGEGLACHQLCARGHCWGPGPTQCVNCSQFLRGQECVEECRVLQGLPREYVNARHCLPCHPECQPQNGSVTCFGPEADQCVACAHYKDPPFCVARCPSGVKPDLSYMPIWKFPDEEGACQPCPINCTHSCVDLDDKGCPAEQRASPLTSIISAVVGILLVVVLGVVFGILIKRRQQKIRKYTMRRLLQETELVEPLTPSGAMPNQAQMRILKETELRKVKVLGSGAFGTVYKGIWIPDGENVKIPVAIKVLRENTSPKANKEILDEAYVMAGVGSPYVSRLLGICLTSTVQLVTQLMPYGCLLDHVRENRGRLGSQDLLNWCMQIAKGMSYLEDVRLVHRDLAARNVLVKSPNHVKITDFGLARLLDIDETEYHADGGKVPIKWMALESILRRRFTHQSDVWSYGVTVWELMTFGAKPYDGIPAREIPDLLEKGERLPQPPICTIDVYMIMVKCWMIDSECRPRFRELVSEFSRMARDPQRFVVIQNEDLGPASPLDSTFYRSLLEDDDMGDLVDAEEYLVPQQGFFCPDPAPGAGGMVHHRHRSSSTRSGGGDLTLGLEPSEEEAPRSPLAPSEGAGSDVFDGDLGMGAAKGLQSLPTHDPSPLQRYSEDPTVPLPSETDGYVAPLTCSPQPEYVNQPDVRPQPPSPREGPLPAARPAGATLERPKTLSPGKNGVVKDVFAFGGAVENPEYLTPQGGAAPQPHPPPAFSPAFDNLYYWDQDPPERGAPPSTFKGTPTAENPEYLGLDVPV
Fibroblast growth factor receptor 3 (Homo sapiens), sequence (P22607 23-806 limits assumed): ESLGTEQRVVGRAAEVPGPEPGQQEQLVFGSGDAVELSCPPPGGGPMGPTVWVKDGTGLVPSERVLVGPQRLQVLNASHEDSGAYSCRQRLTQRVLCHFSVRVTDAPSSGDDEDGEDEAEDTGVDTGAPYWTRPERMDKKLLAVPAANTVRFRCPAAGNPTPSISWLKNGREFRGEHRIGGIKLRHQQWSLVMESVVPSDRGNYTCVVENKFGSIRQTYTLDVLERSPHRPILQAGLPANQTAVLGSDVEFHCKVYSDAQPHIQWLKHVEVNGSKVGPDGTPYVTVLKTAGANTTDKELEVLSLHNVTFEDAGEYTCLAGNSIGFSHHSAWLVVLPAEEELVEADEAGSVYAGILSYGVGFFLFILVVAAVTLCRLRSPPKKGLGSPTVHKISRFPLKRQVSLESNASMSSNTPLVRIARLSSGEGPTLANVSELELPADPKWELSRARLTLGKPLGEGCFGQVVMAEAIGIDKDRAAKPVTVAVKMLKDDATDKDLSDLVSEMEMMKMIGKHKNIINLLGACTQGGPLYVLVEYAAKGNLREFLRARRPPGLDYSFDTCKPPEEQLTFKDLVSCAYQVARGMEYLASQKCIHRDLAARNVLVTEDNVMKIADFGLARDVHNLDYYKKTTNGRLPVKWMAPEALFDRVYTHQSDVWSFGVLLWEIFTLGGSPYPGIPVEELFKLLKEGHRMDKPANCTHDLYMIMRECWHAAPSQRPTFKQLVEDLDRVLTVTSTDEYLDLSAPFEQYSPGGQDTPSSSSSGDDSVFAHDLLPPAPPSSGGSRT

For `c1ccc(-c2n[nH]cc2-c2ccnc(-c3ccc(OCCN4CCOCC4)cc3)c2)nc1`, the inhibition – broadly, the change of the read-out against control, counted positive when it falls – in test [1] is 5.59%; in test [2] it was -5.09%; in test [3] it was -7.2%; in test [4], -1.67%; in test [5], 0.63%; in [6] it was -3.69%. Moreover, the inhibition is -4.37% in test [7]; 3.65% in test [8]; 2.65% in test [9]; 7.06% in [10]; 5.42% in [11]; 0.55% in test [12]. Moreover, the inhibition in test [13] came to 0.54%; in test [14] it was 3.52%; in [15], 5.55%; in test [16], 4.12%; in test [17], 7.12%; in test [18], 3.61%. In addition, the inhibition came to 5.31% in [19] and 4.68% in test [20].
For `Fc1ccc(-c2nc3n(c2-c2ccncc2)CCS3)cc1`, the inhibition in test [1] was 7.66%; in test [2], 2.13%; in test [3] it was -1.28%; in test [4], -0.26%; in [5] it was -2.49%; in test [6], 4.16%. In addition, the inhibition in test [7] came to 1.23%; in test [8], 9.02%; in [9], 10%; in test [10], 2.18%; in test [11], 2.81%; in [12] it was 2.58%. Further, the inhibition in [13] is 2.75%; in [14], -4.07%; in test [15], 1.42%; in test [16], -0.33%; in test [17], 1.72%; in [18] it was 2.38%. Besides, the inhibition is 0.09% in test [19] and -6.29% in [20].
For `O=C1Nc2ccccc2/C1=C/Nc1ccc(-n2cncn2)cc1`, the inhibition stood at 8.52% in test [1]; 4.57% in test [2]; 2.77% in test [3]; 2.19% in [4]; 2.59% in test [5]; 3.17% in test [6]. The inhibition was found to be 9.83% in test [7]; 9.69% in test [8]; 12.5% in [9]; 3.94% in test [10]; 11.2% in test [11]; 2.67% in test [12]. In addition, the inhibition in test [13] worked out at 2.63%; in test [14] it was 2.75%; in test [15], 9.98%; in test [16] it was 5.38%; in [17], 24.9%; in test [18], 7.96%. The inhibition in test [19] was found to be 22%.
As to `COc1cc(Nc2ncc3c(C)nc(-c4cccc(Oc5ccccc5)c4)n3n2)cc(OC)c1OC`, the inhibition turned out to be 8.52% in test [1]; 4.24% in test [2]; 1.21% in [3]; 2.59% in [4]; 2.97% in test [5]; 1.99% in test [6]. Further, the inhibition in test [7] was -3.48%; in test [8], 7.04%; in test [9], 8.43%; in test [10], 3.91%; in test [11], 7.1%; in test [12] it was 2.66%. Besides, the inhibition is 3.2% in [13]; 2.41% in test [14]; -0.38% in test [15]; 0.66% in [16]; 5.14% in test [17]; 3.25% in test [18]. Also, the inhibition came to 3.03% in test [19] and 1.38% in [20].
Consider `COc1cccc(/C=N/Nc2ncnc3c2cnn3-c2cccc(OC)c2)c1`, for which the inhibition in [1] was 5.8%; in test [2] it was 1.82%; in test [3] it was 3.68%; in test [4], 0.66%; in test [5], 1.2%; in test [6] it was 0.2%. Further, the inhibition in test [7] is 5.67%; in test [8], 5.57%; in test [9], 10%; in test [10], -0.09%; in test [11], 3.78%; in [12] it was 3.43%. Further, the inhibition was 3.25% in [13]; 4.2% in [14]; 2.4% in [15]; 5.34% in test [16]; 6.12% in test [17]; 4.59% in test [18]. In addition, the inhibition came out at 5.11% in [19] and 2.44% in test [20].
For the compound `CN(C)CCCNc1nccc(-c2c(-c3ccc(F)cc3)nn3cc(C(F)(F)F)ccc23)n1`, the inhibition in test [1] is 19.7%; in test [2], 0.41%; in test [3], -0.85%; in test [4], -2.73%; in test [5], 0.9%; in test [6], 0.46%. The inhibition is -1.57% in test [7]; 0.88% in test [8]; -0.51% in test [9]; 1.94% in test [10]; 1.37% in [11]; 0.87% in [12]. Also, the inhibition in test [13] is 1.2%; in test [14], 0.95%; in test [15] it was 0.04%; in test [16], -2.72%; in test [17], 0.99%; in [18], -1.5%. Moreover, the inhibition was -0.97% in test [19] and -3.68% in test [20].
With `COc1cc2ncn(-c3cc(OCc4cccs4)c(C(N)=O)s3)c2cc1OC`, the inhibition in test [1] is 20.8%; in test [2] it was -3.17%; in [3], -3.49%; in test [4], -2.89%; in test [5], -2.46%; in test [6] it was 5.9%. The inhibition in test [7] came out at 12.5%; in test [8], 1.73%; in test [9] it was 6.6%; in [10] it was 5.05%; in test [11], 12.9%; in test [12] it was 1.87%. Also, the inhibition in test [13] was 1.21%; in test [14], -3.02%; in test [15], 7.33%; in test [16] it was 1.75%; in [17] it was 15.3%; in test [18] it was 1.72%. For the same compound, the figures for the inhibition in test [19] and in test [20] were 12.4% and -0.52%, respectively.

Values taken from ChEMBL document CHEMBL1961873, “Compounds: GSK PKIS; Assays: Nanosyn kinase panel” (2012).
